The list is not random: actives were taken first. Their share in the collection is about 1.5%.
RTF Ca sens act = cardiac RTF calcium sensitization; IANBD-labeled TnC RTF fluorescence at EC20 calcium; 0% EC20 calcium, 100% full calcium; hit rate 0.24% among 340,000; AID 493008; activation, % at 7.2 µM; P19429+P45379;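 active = activation above the mean over all tested compounds plus 3 SD, cut at about 30% in these data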;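 also: rise in fluorescence read as greater calcium sensitivity of cardiac thin filaments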
IDE cell inh = cellular human IDE inhibition; P14735; HEK cells, FAbetaB cleavage, fluorescence polarization; inhibition, % at 5.59 µM; hit rate 0.41% among 320,000; AID 434962;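 active = percent inhibition above the average of all tested compounds plus 3 SD, set per screening campaign, cut at about 16% in these data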;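 also: IDE supplied by intact live HEK cells; FP after avidin binding of uncleaved biotin substrate so inhibition keeps polarization high; 0% = DMSO wells and 100% = 60 µM reference IDE inhibitor Ii1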
Target sequence (P14735 whole entry, looked up): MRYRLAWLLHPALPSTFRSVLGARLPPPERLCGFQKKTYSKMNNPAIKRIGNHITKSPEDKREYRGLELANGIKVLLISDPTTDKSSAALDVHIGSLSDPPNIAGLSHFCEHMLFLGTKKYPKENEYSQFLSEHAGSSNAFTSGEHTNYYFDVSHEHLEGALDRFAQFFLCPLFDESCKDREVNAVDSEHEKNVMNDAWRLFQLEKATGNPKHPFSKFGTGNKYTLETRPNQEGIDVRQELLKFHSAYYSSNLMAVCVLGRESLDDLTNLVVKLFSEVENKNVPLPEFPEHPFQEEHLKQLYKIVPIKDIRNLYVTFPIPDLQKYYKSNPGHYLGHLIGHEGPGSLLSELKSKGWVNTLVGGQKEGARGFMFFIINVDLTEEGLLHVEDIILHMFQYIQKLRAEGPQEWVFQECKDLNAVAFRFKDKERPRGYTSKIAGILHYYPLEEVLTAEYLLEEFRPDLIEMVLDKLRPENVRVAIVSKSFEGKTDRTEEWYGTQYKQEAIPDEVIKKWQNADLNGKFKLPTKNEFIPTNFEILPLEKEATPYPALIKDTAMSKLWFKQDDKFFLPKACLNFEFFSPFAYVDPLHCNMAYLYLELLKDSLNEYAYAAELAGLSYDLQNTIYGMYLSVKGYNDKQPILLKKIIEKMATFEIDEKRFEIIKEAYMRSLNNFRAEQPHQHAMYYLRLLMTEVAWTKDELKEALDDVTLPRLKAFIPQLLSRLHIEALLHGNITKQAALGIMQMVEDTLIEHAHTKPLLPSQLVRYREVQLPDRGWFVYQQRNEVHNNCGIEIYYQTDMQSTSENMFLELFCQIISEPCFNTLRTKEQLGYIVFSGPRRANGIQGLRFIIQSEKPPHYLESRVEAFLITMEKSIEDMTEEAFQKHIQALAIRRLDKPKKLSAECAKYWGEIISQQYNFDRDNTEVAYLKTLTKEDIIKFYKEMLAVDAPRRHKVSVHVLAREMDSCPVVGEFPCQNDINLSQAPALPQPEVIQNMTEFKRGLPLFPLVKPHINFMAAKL
CRFBP-R2 agonist = CRF-BP/CRF-R2 complex agonism | HEK293 CRF-R2/CRF-BP, calcium dye fluorescence (FLIPR); percent of saturating CRF peptide response | activation, % at 13.2 µM | hit rate 0.46% among 350,000 | AID 588473;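 active = activation of at least 50%, plus an integration ratio under a set limit after plate pattern correction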;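 also: plate controls were neutral control wells without compound for no effect and CRF at EC100 for full effect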
CRFBP-R2 block = antagonists of CRF-binding protein/CRF-R2 receptor complex | HEK293 CRF-R2/CRF-BP, CRF-induced calcium fluorescence | inhibition, % at 11.8 µM | hit rate 0.59% among 350,000;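 active = inhibition of the ligand-induced calcium signal above about 50% at the single tested concentration, limit read from the data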
IDE cell activ = boosts human insulin-degrading enzyme activity in HEK cells | hit rate 0.073% among 340,000 | FAbeta-B cleavage, fluorescence polarization; 0% vehicle, 100% cell-free pure enzyme wells | activation, % at 5.96 µM | AID 493087;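 active = activation above the mean of all tested compounds plus 3 SD, set per screening campaign, cut at about 17% in these data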
RTF Ca sens inh = cardiac RTF calcium desensitization; P19429+P45379; inhibition, % at 7.15 µM; hit rate 0.12% among 340,000; IANBD-labeled cardiac RTF, Ca2+ fluorescence;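 active = inhibition above the mean inhibition of all tested compounds plus 3 SD, cut at about 17% in these data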;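 also: assay run at fixed EC70 calcium of 1.6 mM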
IDE inh confirm = confirmation of human insulin-degrading enzyme inhibitors in cells; shares compounds with IDE cell inh; HEK cells, FAbetaB cleavage, fluorescence polarization; inhibition, % at 5.59 µM; hit rate 51% among 1,200; AID 435028;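 active = mean inhibition across triplicate wells above the cutoff set by the earlier primary insulin-degrading enzyme screen, cut at about 16% in these data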;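 also: 0% = DMSO wells and 100% = 60 µM reference IDE inhibitor Ii1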
HEK293 tox = counter-screen for IDE inhibitors: cytotoxicity in HEK cells | shares compounds with IDE cell inh | HEK293 cytotoxicity, ATP luminescence | inhibition, % at 5.59 µM | hit rate 28% among 1,200; in the data active = inhibition above about 22%;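 also: 0% = vehicle wells and 100% = reference cytotoxic drug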
* = called active by the depositor.

What do the screens show for `Cc1nc(N/C(N)=N/S(=O)(=O)c2ccc([N+](=O)[O-])cc2)nc2ccccc12`?
RTF Ca sens act: -3; IDE cell inh: 22*; CRFBP-R2 agonist: -3; CRFBP-R2 block: -12; IDE cell activ: -3; RTF Ca sens inh: -4; IDE inh confirm: 8; HEK293 tox: 4

Results for Cc1ccc(NC(=O)CNC(=O)Cc2cccc3ccccc23)c(O)c1 ?
RTF Ca sens act: 6; IDE cell inh: 5; CRFBP-R2 agonist: 1; CRFBP-R2 block: -14; IDE cell activ: -5; RTF Ca sens inh: -6

What do the screens show for `COc1cc(/C=C/C(=O)C2C(=O)C=C(C)OC2=O)cc(OC)c1O` (stereo unspecified)?
RTF Ca sens act: -2; IDE cell inh: 24*; CRFBP-R2 agonist: -1; CRFBP-R2 block: 1; IDE cell activ: -12; RTF Ca sens inh: -14; IDE inh confirm: 35*; HEK293 tox: 13

Results for COc1ccc([N+](=O)[O-])cc1NC(=O)C(C)Sc1ccc(C)cc1 (stereo unspecified) ?
RTF Ca sens act: -2; IDE cell inh: 4; CRFBP-R2 agonist: 0; CRFBP-R2 block: 0; IDE cell activ: 2; RTF Ca sens inh: 5

Results for O=C(NNc1ccc([N+](=O)[O-])cc1)C12CC3CC(CC(C3)C1)C2 ?
RTF Ca sens act: 1; IDE cell inh: 4; CRFBP-R2 agonist: 4; CRFBP-R2 block: -40; IDE cell activ: -5; RTF Ca sens inh: -3

Results for O=C(Nc1ccc(Br)cc1)c1cc([N+](=O)[O-])cc([N+](=O)[O-])c1 ?
RTF Ca sens act: 1; IDE cell inh: -3; CRFBP-R2 agonist: 1; CRFBP-R2 block: 10; IDE cell activ: 5; RTF Ca sens inh: -3

Results for CC1=CC(C)(C)Nc2ccc(OC(=O)CCN3C(=O)c4ccccc4C3=O)cc21 ?
RTF Ca sens act: 0; IDE cell inh: 17*; CRFBP-R2 agonist: -1; CRFBP-R2 block: -7; IDE cell activ: -3; RTF Ca sens inh: -15; IDE inh confirm: 38*; HEK293 tox: 127*

What do the screens show for `COc1cc(C2C(C#N)=C(N)Oc3cc(N(C)C)ccc32)cc2c1OCO2` (stereo unspecified)?
RTF Ca sens act: 13; IDE cell inh: 19*; CRFBP-R2 agonist: 158*; CRFBP-R2 block: -193; IDE cell activ: -20; RTF Ca sens inh: -27; IDE inh confirm: 15; HEK293 tox: 67*

What do the screens show for `CCOc1cc(C(=O)Nc2ccncc2)cc(OCC)c1OCC`?
RTF Ca sens act: 1; IDE cell inh: -1; CRFBP-R2 agonist: -2; CRFBP-R2 block: 10; IDE cell activ: 5; RTF Ca sens inh: -3

What do the screens show for `Cc1ccc(NC(=O)CSc2nnc(CN3CCOCC3)n2C)cc1C`?
RTF Ca sens act: 3; IDE cell inh: 19*; CRFBP-R2 agonist: 3; CRFBP-R2 block: -13; IDE cell activ: -23; RTF Ca sens inh: -5; IDE inh confirm: 18*; HEK293 tox: 3

How did Cc1cccc(NC(=O)/C(=C\c2ccc([N+](=O)[O-])o2)NC(=O)c2ccc(Cl)cc2)c1 do in these assays?
RTF Ca sens act: -2; IDE cell inh: 17*; CRFBP-R2 agonist: -1; CRFBP-R2 block: 0; IDE cell activ: -4; RTF Ca sens inh: -2; IDE inh confirm: 6; HEK293 tox: 13

How did CC1(S(=O)(=O)O)CC(=O)c2ccccc2C1=O (stereo unspecified) do in these assays?
RTF Ca sens act: 3; IDE cell inh: 43*; CRFBP-R2 agonist: 1; CRFBP-R2 block: -37; IDE cell activ: -9; RTF Ca sens inh: -34; IDE inh confirm: 116*; HEK293 tox: 29*

Results for COc1ccccc1CN1C[C@@H]2C[C@@H](c3ccc4nsnc4c3)N3CCC[C@@]23C1=O ?
RTF Ca sens act: -4; IDE cell inh: 19*; CRFBP-R2 agonist: 0; CRFBP-R2 block: 0; IDE cell activ: -4; RTF Ca sens inh: -2; IDE inh confirm: 7; HEK293 tox: 15

How did C#CCN1C(=O)S/C(=C/C=C/c2ccc(N(C)C)cc2)C1=O do in these assays?
RTF Ca sens act: 22; IDE cell inh: 41*; CRFBP-R2 agonist: 85*; CRFBP-R2 block: -150; IDE cell activ: -44; RTF Ca sens inh: -37; IDE inh confirm: 57*; HEK293 tox: 27*

How did O=C(O)c1ccc(S(=O)(=O)c2ccc(Sc3ccc(C(=O)O)c(C(=O)O)c3)cc2)cc1 do in these assays?
RTF Ca sens act: 3; IDE cell inh: 2; CRFBP-R2 agonist: 0; CRFBP-R2 block: 23; IDE cell activ: 3; RTF Ca sens inh: -5

What do the screens show for `O=C(CN(CC1CCCO1)C(=O)CCC(=O)Nc1ccccn1)NCC1CCCO1` (stereo unspecified)?
RTF Ca sens act: -1; IDE cell inh: 2; CRFBP-R2 agonist: 0; CRFBP-R2 block: -22; IDE cell activ: 4; RTF Ca sens inh: 2

How did Cc1sc2nc(-c3ccccc3)[nH]c(=O)c2c1-c1ccccc1 do in these assays?
IDE cell inh: 7

How did O=C(CCCCl)Oc1ccc2cc(-c3ccc4ccccc4n3)c(=O)oc2c1 do in these assays?
RTF Ca sens act: 2; IDE cell inh: 37*; CRFBP-R2 agonist: 106*; CRFBP-R2 block: -94; IDE cell activ: -49; RTF Ca sens inh: -15; IDE inh confirm: 52*; HEK293 tox: 4

Results for CC(=O)CSc1cc(-c2ccccc2)nc2ncnn12 ?
RTF Ca sens act: 9; IDE cell inh: 2; CRFBP-R2 agonist: -5; CRFBP-R2 block: 4; IDE cell activ: 4; RTF Ca sens inh: -4

How did CCCCCCn1c(=O)[nH]c2nc3cc(N)ccc3nc2c1=O do in these assays?
IDE cell inh: 69*; CRFBP-R2 agonist: 275*; CRFBP-R2 block: -308; IDE inh confirm: 93*; HEK293 tox: 14

Results for O=C1/C(=C\c2c(NCCOCCO)nc3ccccn3c2=O)SC(=S)N1Cc1ccco1 ?
RTF Ca sens act: 40*; IDE cell inh: 99*; CRFBP-R2 agonist: 102*; CRFBP-R2 block: -97; IDE cell activ: -69; RTF Ca sens inh: -59; IDE inh confirm: 80*; HEK293 tox: 15

What do the screens show for `CC1CCN(C2(O)C(=O)Nc3ccc(Br)cc32)CC1` (stereo unspecified)?
RTF Ca sens act: -2; IDE cell inh: -7; CRFBP-R2 agonist: 1; CRFBP-R2 block: -7; IDE cell activ: 6; RTF Ca sens inh: -4

How did O=C(CSc1n[nH]c(-c2ccccc2F)n1)NCC(=O)Nc1ccc(F)c(F)c1F do in these assays?
RTF Ca sens act: 2; IDE cell inh: -1; CRFBP-R2 agonist: -1; CRFBP-R2 block: -11; IDE cell activ: 6; RTF Ca sens inh: 1
